In PubChem BioAssay AID493005 (National Center for Advancing Translational Sciences (NCATS), 2010):
Screen size: about 340,000 compounds; fewer than 10 were called active. Calls come from the whole dose curve; as a rule, active = well fitted inhibition curve with a large enough effect in the main read-out, with a control signal flat (not every such curve was filed as active); inconclusive = small, poorly fitted or top-dose-only effect, or effect the other way, or a change in a side signal; inactive = no such curve, though single readings can be large or run the other way. The list is a sample of the results.

Target: Tumor susceptibility gene 101 protein (Homo sapiens) (UniProt Q99816)
Assay: qHTS Assay for Iinhibitors of HIV-1 Budding by Blocking the Interaction of PTAP/TSG101; note: % of control where 0% means no effect
Details: Fluorescence polarization, FITC-PTAP peptide / Tsg101 binding; series mostly up to 115 µM; activity change, negative = inhibition: at the top concentration
Source text: NIH Molecular Libraries Probe Production Network [MLPCN] NIH Chemical Genomics Center [NCGC] MLPCN Grant: 1 R03 MH087464-01A1 PI Name: Dr. Eric Freed, NCI NCGC Assay Overview: Stages of the HIV-1 replication cycle, specifically virus assembly and release, provide underexploited targets for the development of novel antiviral inhibitors. The late stages of HIV-1 replication are mediated by the Gag precursor protein, Pr55Gag. Expression of Pr55Gag is both necessary and sufficient for the production of virus-like particles from Gag-expressing cells. The Gag protein hijacks key host proteins involved in endocytic machinery of the host cell to promote endosomal processing and viral budding. The budding process requires a direct interaction between a […] (PTAP) motif in the p6 domain of Gag and the cellular endosomal sorting protein known as Tsg101. In this way, the Gag PTAP motif promotes the host cells to recruit viral particles to the plasma membrane where the new viral particles are released, effectively turning the host cells into viral factories. A fluorescence anisotropy assay has been developed to quantitatively measure the PTAP-Tsg101 interaction which can be used to screen for inhibitors of this interaction.
NCGC Assay Protocol Summary: Two uL of the Tsg101 binding domain in buffer (10 mM HEPES pH 7.5; 0.15 M NaCl, 0.01% Tween 20; 3 mM EDTA;0.1 mM TCEP) was dispensed into Greiner black MB 1536-well plates (final concentration 10 uM). Then, 23 nL of compounds or DMSO were delivered to each well using a pin tool. Finally, 2 uL of a FITC-labeled peptide containing the PTAP motif (1) in the same buffer was dispensed (50 nM final concentration) and the binding was allowed to proceed for 20 min. at r.t. Fluorescent polarization was determined using FITC excitation and polarized emission filters on a Perkin Elmer Viewlux. Keywords: Tsg101, PTAP, Gag, HIV, fluorescent polarization, MLSMR, MLPCN, NIH Roadmap, qHTS, NCGC

Chain of Tumor susceptibility gene 101 protein (Homo sapiens) (Q99816 whole entry, looked up): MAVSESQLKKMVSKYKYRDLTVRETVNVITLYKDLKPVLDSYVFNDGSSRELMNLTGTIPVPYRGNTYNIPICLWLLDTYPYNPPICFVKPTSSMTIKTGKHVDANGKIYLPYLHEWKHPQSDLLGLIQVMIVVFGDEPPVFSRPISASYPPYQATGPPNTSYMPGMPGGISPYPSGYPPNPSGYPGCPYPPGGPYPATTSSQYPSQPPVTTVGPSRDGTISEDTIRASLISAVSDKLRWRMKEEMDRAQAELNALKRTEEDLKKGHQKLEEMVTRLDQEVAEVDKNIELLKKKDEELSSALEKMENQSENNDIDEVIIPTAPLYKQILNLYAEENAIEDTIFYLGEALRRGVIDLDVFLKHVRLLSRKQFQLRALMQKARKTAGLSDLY

Activity change, negative = inhibition, inactive:
CCN(CC)S(=O)(=O)c1cccc(NC(=O)c2ccc(S(=O)(=O)N3CCCC3)cc2)c1 -3.29%
CC(NCCO)C(=O)C12CC3CC(CC(C3)C1)C2 (stereo not given) -5.36%
COCCNC(=O)C(OC(=O)c1cccs1)c1ccc(F)cc1 (stereo not given) -1.42%
O=C1NC(Nc2nc3ccccc3s2)(C(F)(F)F)C(=O)N1C1CCCCC1 (stereo not given) -3.48%
COC(=O)c1cc(NC(=O)CC2C(=O)NCCN2C(=O)c2ccc(F)cc2)cc(C(=O)OC)c1 (stereo not given) -6.53%
Cc1occc(=O)c1OCc1c(Cl)cccc1Cl -1.89%
CCCCc1ccc(NS(=O)(=O)c2cccc(C(=O)N3CCCN(C)CC3)c2)cc1 -4.27%
CCC(=O)N1c2ccc(S(=O)(=O)NCc3ccco3)cc2CC1C (stereo not given) -2.03%
Cc1nnc(SCCCCSc2nnc(C)c(=O)[nH]2)[nH]c1=O -1.02%
CCOC(=O)c1cccc(NC(=O)CCc2nnc3ccc(N4CCOCC4)nn23)c1 -10.9%
CCCC[C@H]1COCCS(=O)(=O)N1Cc1cccc(Cl)c1 1.87%
C/C=C/c1ccc(OCC(=O)NNC(=O)CN(C)S(=O)(=O)c2ccc(C)cc2)c(OC)c1 -5.6%
CC(C)(C)c1cc(NC(=O)NN2CCOCC2)nn1-c1c(Cl)cc(Cl)cc1Cl -4.53%
COc1ccc(OC)c(C(O)c2nc3ccccc3n2C)c1 (stereo not given) 0.975%
NC(=O)C1(N2CCCC2)CCN(Cc2ccccc2)CC1 -2.04%
CCOC(=O)C1CN(S(=O)(=O)c2ccc(F)cc2)C1 -0.508%
CC(C)(C)n1cnnc1Sc1ccc([N+](=O)[O-])cn1 -5.76%
O=C(COC(=O)/C=C/c1cccc(Cl)c1)NCc1cccs1 -1.32%
Cc1onc(-c2c(F)cccc2Cl)c1C(=O)Nc1cccc(S(=O)(=O)N2CCCCC2)c1 -3.61%
CSc1sc(C(=O)NC(=O)NCc2cccnc2)c(C)c1-c1ccon1 -1.8%
Cc1nn(-c2ccccc2)c2c1C(c1cccc([N+](=O)[O-])c1)N(c1ccccc1)C(=O)N2 (stereo not given) -1.94%
CC1(C)C2CCC13CS(=O)(=O)NC3C2 (stereo not given) -2.1%
Cc1nc(Nc2ccccc2C)c2cnn(C)c2n1 -1.3%
O=C1N[C@@H](Cc2ccccc2)C(=O)N2[C@@H]3N(S(=O)(=O)c4ccc(F)cc4)c4ccccc4[C@]3(Br)C[C@@H]12 0.056%
CCC1=C(OC(=O)N(CC)CC)N2C(=O)OC(=NCC3CC3)[C@]2(C)[C@H]2C1=CC[C@H]1C(=O)N(CC(=O)OC)C(=O)[C@H]12 -10.6%
CC(C)N1CCc2c(sc(NC(=O)Cc3ccccc3)c2C#N)C1 -2.3%
C#CCCCc1nc2ccccc2c(=O)n1N -1.38%
CCCCN1CC(CO)Oc2cccc(F)c2S1(=O)=O (stereo not given) -5.79%
CCCc1nc(SCC(=O)Nc2ccccc2OC)c2c(=O)n(C)c(=O)n(C)c2n1 0.785%
CC(=O)Nc1cccc(NC(=O)CSc2nccn2Cc2ccc(F)cc2)c1 -2.24%
N#Cc1cccc(OC(=O)c2ccc3c(=O)n4c(nc3c2)CCC4)c1 -3.21%
CSc1ccccc1NC(=O)CN(C)CC(=O)Nc1cccc(Br)c1 0.804%
CN(C)/C(=N\OC(=O)c1ccccc1)c1nonc1N -1.1%
CCOc1ccc(NC(=O)[C@H](C)NC(=O)C2CC(=O)N(c3ccc(OC)cc3)C2)cc1 (stereo not given in full) -2.26%
COc1cc(C2NC(=O)NC(c3ccccc3)=C2C(C)=O)c(Br)cc1OCC(N)=O (stereo not given) 1.51%
Cc1ccc(C(NC(=O)N2CCCC2)C(Cl)(Cl)Cl)cc1F (stereo not given) 0.175%
CCn1c(CC(=O)Nc2ccccc2C)nnc1SCC(=O)NC1=NCCS1 0.499%
Cc1cccc(-n2c(Cc3cc(=O)[nH]c(=O)[nH]3)nnc2SC(C)C)c1 -3.65%
Cc1ccccc1C(=O)N1CCC(C(=O)Nc2ccc(S(=O)(=O)N(C)C(C)C)cc2)CC1 -5.76%
Cc1no[n+]([O-])c1COc1ccccc1/C=C1\NC(=S)NC1=O -1.51%
Cc1coc2cc3oc(=O)c(CCC(=O)O)c(C)c3cc12 -1.58%
CC(C)Cc1nnc(N)s1 0.822%
Cc1ccc2c(c1)N(CC(=O)NCCCN1CCCCC1)C(=O)c1cccnc1O2 -3.98%
CC1CC(C)CN(C(=O)CCNC(=O)Cn2cnc3ccccc3c2=O)C1 (stereo not given) -3.52%
O=C(Cc1ccc(S(=O)(=O)N2CCOCC2)s1)NCCOc1ccccc1F -3.13%
O=C(COc1ccc2c(c1)CCC2)N1CCN(c2ccc(F)cc2)CC1 -4.81%
CN(C)c1ccc(Nc2c3c4c(cccc4n(C)c2=O)C(=O)c2ccccc2-3)cc1 -12.6%
CC(Cc1cccs1)NC(=O)c1cccc(Cl)c1 (stereo not given) -2.64%
O=C(Cc1ccc([N+](=O)[O-])cc1)NCCc1ccc2c(c1)OCO2 0.815%
CCC(CC)C(=O)Nc1c2c(nn1-c1ccc(C)cc1)CS(=O)(=O)C2 -0.386%
CCCC1(C(=O)OCC)NC(c2ccc(N(C)C)cc2)C2C(=O)N(c3ccc4c(c3)OCCO4)C(=O)C21 (stereo not given) -5.54%
COc1cc2c(cc1CNC[C@H]1O[C@@H](n3cnc(C(N)=O)n3)[C@H](O)[C@@H]1O)OCO2 -0.393%
COc1ccc(/C=C/C2=CC(C)(C)NC(=S)N2)c(OC)c1 -5.34%
O=C(NC1CCN(C(=S)Nc2ccc(Cl)cc2)CC1)C1CCCCC1 -2.49%
N#CC1(NC(=O)COC(=O)CSc2ccc(F)cc2)CCCCC1 -0.309%
CC(=O)c1ccc(Cc2ncc(C(F)(F)F)cc2Cl)s1 -2.94%
COc1ccc(-c2cc(C(F)(F)F)n3nc(C(=O)N4CCOCC4)c(Cl)c3n2)cc1 -1.7%
Cc1ccsc1C1C(C#N)=C(N)OC2=C1C(=O)CC(C)C2 (stereo not given) -6.04%
O=[N+]([O-])c1cccc(S(=O)(=O)N2CCCCCC2)c1 -4.08%
CC(C)c1ccc(S(=O)(=O)N2CCC3(CC2)OCCO3)cc1 5%
O=C(CN1C(=O)NC2(CCCC2)C1=O)NCC1CCCO1 (stereo not given) -0.821%
NC(=O)c1ccc(CN2CCC(Cc3ccccc3)CC2)cc1 -4.25%
O=C(N/C(=C\c1ccc(O)cc1)C(=O)N1CCCCC1)c1ccccc1 -4.56%
O=C(O)C1C2C=CC(O2)C1C(=O)NCCc1cccc(Cl)c1 (stereo not given) -2.45%
CC1=C(C(=O)N(C)C)C(c2ccccc2OC(F)F)NC(=O)N1 (stereo not given) -2.19%
Cn1c2ccc(F)cc2c2nnc(NN)nc21 -1.99%
CC(C)Oc1ccc(CCc2n[nH]c(=S)n2Cc2ccccc2)cc1 -8.46%
CCc1nnc(NC(=O)CSc2nc3ccccc3c(=O)n2CCCOC)s1 -4.64%
O=C(Nc1ccc(-n2cccn2)cc1)C1CCN(Cc2ccsc2)CC1 -0.259%
CCOC(=O)C1Nc2ccc(C(F)(F)F)cc2C2C=CCC12 (stereo not given) -7.44%
